Laboratory results reported in PubChem BioAssay (NCATS).
Records with an inconclusive call do not appear. Calls of active or inactive are those of the source. The call rests on the fitted dose curve; in most records, active means well fitted curve in the direction sought with a large enough effect; inconclusive means small, poorly fitted or top-dose-only effect, or another doubt; inactive means no such curve, though single readings can be large; an effect the other way counts as inactive or inconclusive.

assay: qHTS of pediatric cancer cell lines to identify multiple opportunities for drug repurposing: Confirmatory screen for DAOY cells (AID 1347114); conditions: DAOY medulloblastoma cells viability, cytotoxicity qHTS; series mostly up to 45.9 µM; activity change, negative = cytotoxic: at the top concentration; further: nearly all actives have a fitted effect of over 65% in size; on activity change, negative = cytotoxic: on the % scale 0 is the no-effect control and ±100 the full control effect
In short: (§1)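 Viability measured as metabolically active cells via CellTiter-Glo luminescence following 48 hours of compound exposure, 11-point dilutions in confirmatory testing. 500-1,000 cells/well plated 5 hours before dosing; controls were DMSO and 2.3 µM bortezomib.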
Potency means the concentration at half of the fitted maximal effect.

SMILES	activity change, negative = cytotoxic	Potency
CC(C(C)N1CC(=O)NC(=O)C1)N1CC(=O)NC(=O)C1 (stereo not drawn)	-18.4% (inactive)	
C[C@@]12C(=O)OC(=O)[C@@]1(C)C1CCC2O1		2.61 µM (active)
COC(=O)[C@@H]1[C@H]2C[C@@H]3c4[nH]c5ccccc5c4CCN3C[C@@H]2CC[C@@H]1O	-9.91% (inactive)	
C=CC(=O)Nc1cccc(Nc2nc(NC3CCC(N(C)C)CC3)nc3c2ncn3C(C)C)c1 (stereo not drawn)		3.29 µM (active)
COc1ccc(C(C)=O)c(O)c1	3.68% (inactive)	
N#CNC(=NCCCCCCOc1ccc(Cl)cc1)Nc1ccncc1		0.165 µM (active)
CC(C)C[C@H](NC(=O)CNC(=O)c1cc(Cl)ccc1Cl)B1OC(=O)CC(CC(=O)O)(C(=O)O)O1 (stereo partly drawn)		0.165 µM (active)

assay: qHTS of pediatric cancer cell lines to identify multiple opportunities for drug repurposing: Confirmatory screen for NB-EBc1 cells (AID 1347115); conditions: NB-EBc1 neuroblastoma cells, viability (cytotoxicity); series mostly up to 45.9 µM; activity change, negative = cytotoxic: at the top concentration;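 further: cells exposed to compound for 48 h before the viability read; nearly all actives have a fitted effect of over 45% in size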; on activity change, negative = cytotoxic: on the % scale 0 is the no-effect control and ±100 the full control effect
In short: (§2)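 Cells (500-1,000/well) rested 5 h, then received compounds for 48 h; metabolically active cells were measured by CellTiter-Glo luminescence. Final concentrations spanned up to 46 µM (MIPE, 11-point) or 0.59 nM-46 µM (NPC, 8-point) in primary screens, 11-point in follow-ups.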

SMILES	Potency	activity change, negative = cytotoxic
COc1cccc2c1C(=O)c1c(O)c3c(c(O)c1C2=O)C[C@@](O)(C(=O)CO)C[C@@H]3O[C@H]1C[C@H](N)[C@H](OC2CCCCO2)[C@H](C)O1 (stereo partly drawn)	1.65 µM (active)	
C[C@@]12C(=O)OC(=O)[C@@]1(C)C1CCC2O1	2.08 µM (active)	
COC(=O)[C@@H]1[C@H]2C[C@@H]3c4[nH]c5ccccc5c4CCN3C[C@@H]2CC[C@@H]1O		-2.24% (inactive)
C=CC(=O)Nc1cccc(Nc2nc(NC3CCC(N(C)C)CC3)nc3c2ncn3C(C)C)c1 (stereo not drawn)	7.37 µM (active)	
COc1ccc(C(C)=O)c(O)c1		-17.6% (inactive)
N#CNC(=NCCCCCCOc1ccc(Cl)cc1)Nc1ccncc1	0.0414 µM (active)	

assay: qHTS of pediatric cancer cell lines to identify multiple opportunities for drug repurposing: Confirmatory screen for SJ-GBM2 cells (AID 1347116); conditions: SJ-GBM2 glioblastoma cells, viability; series mostly up to 45.9 µM; activity change, negative = cytotoxic: at the top concentration; further: nearly all actives have a fitted effect of over 60% in size
In short: as §1

SMILES	Potency	outcome
C[C@@]12C(=O)OC(=O)[C@@]1(C)C1CCC2O1	6.57 µM (active)	
COC(=O)[C@@H]1[C@H]2C[C@@H]3c4[nH]c5ccccc5c4CCN3C[C@@H]2CC[C@@H]1O		inactive
C=CC(=O)Nc1cccc(Nc2nc(NC3CCC(N(C)C)CC3)nc3c2ncn3C(C)C)c1 (stereo not drawn)	4.65 µM (active)	
CC(C)C[C@H](NC(=O)CNC(=O)c1cc(Cl)ccc1Cl)B1OC(=O)CC(CC(=O)O)(C(=O)O)O1 (stereo partly drawn)	0.147 µM (active)	

assay: qHTS of pediatric cancer cell lines to identify multiple opportunities for drug repurposing: Confirmatory screen for BT-37 cells (AID 1347117); conditions: BT-37 pediatric cancer cells, viability; activity change, negative = cytotoxic: at 45.9 µM (top of the series); further: nearly all actives have a fitted effect of over 55% in size;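 on activity change, negative = cytotoxic: plate controls were DMSO for no effect and bortezomib for full effect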
In short: as §2

SMILES	Potency	activity change, negative = cytotoxic
CC(C(C)N1CC(=O)NC(=O)C1)N1CC(=O)NC(=O)C1 (stereo not drawn)	9.27 µM (active)	
COc1cccc2c1C(=O)c1c(O)c3c(c(O)c1C2=O)C[C@@](O)(C(=O)CO)C[C@@H]3O[C@H]1C[C@H](N)[C@H](OC2CCCCO2)[C@H](C)O1 (stereo partly drawn)	0.928 µM (active)	
C[C@@]12C(=O)OC(=O)[C@@]1(C)C1CCC2O1	2.08 µM (active)	
CS(=O)(=O)N1CCc2c(-c3cnc(N)nc3)nc(N3CCOCC3)nc21	5.85 µM (active)	
COC(=O)[C@@H]1[C@H]2C[C@@H]3c4[nH]c5ccccc5c4CCN3C[C@@H]2CC[C@@H]1O		-2.22% (inactive)
C=CC(=O)Nc1cccc(Nc2nc(NC3CCC(N(C)C)CC3)nc3c2ncn3C(C)C)c1 (stereo not drawn)	0.827 µM (active)	
COc1ccc(C(C)=O)c(O)c1		-5.47% (inactive)
N#CNC(=NCCCCCCOc1ccc(Cl)cc1)Nc1ccncc1	0.0185 µM (active)	
CC(C)C[C@H](NC(=O)CNC(=O)c1cc(Cl)ccc1Cl)B1OC(=O)CC(CC(=O)O)(C(=O)O)O1 (stereo partly drawn)	0.522 µM (active)	

assay: qHTS of pediatric cancer cell lines to identify multiple opportunities for drug repurposing: Confirmatory screen for TC32 cells (AID 1347118); conditions: TC32 Ewing sarcoma cells viability qHTS; series mostly up to 45.9 µM; activity change, negative = cytotoxicity: at the top concentration;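 further: cells exposed to compound for 48 h before the read; nearly all actives have a fitted effect of over 65% in size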
In short: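 TC32 cells, 500-1,000/well in growth medium, compound-treated 48 h at 37 °C; viability from CellTiter-Glo luminescence. Primary screen: MIPE 11-point (0.78 nM–46 µM final), NPC 8-point (0.59 nM–46 µM final); confirmatory at 11-point dilutions.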

SMILES	Potency
CC(C(C)N1CC(=O)NC(=O)C1)N1CC(=O)NC(=O)C1 (stereo not drawn)	4.14 µM (active)
C[C@@]12C(=O)OC(=O)[C@@]1(C)C1CCC2O1	3.69 µM (active)
C=CC(=O)Nc1cccc(Nc2nc(NC3CCC(N(C)C)CC3)nc3c2ncn3C(C)C)c1 (stereo not drawn)	0.657 µM (active)
N#CNC(=NCCCCCCOc1ccc(Cl)cc1)Nc1ccncc1	0.0041 µM (active)
CNC(=O)c1cccc(-c2ccc3c(N4CCOC[C@H]4C)nc(N4CCOC[C@H]4C)nc3n2)c1	0.737 µM (active)

assay: qHTS of pediatric cancer cell lines to identify multiple opportunities for drug repurposing: Confirmatory screen for MG 63 (6-TG R) cells (AID 1347119); conditions: MG-63 (6-TG resistant) osteosarcoma viability; series mostly up to 45.9 µM; activity change, negative = cytotoxicity: at the top concentration; further: nearly all actives have a fitted effect of over 55% in size;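 on activity change, negative = cytotoxicity: plate controls were DMSO neutral control for no effect and bortezomib for full effect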
In short: as §2

SMILES	Potency	activity change, negative = cytotoxicity
CC(C(C)N1CC(=O)NC(=O)C1)N1CC(=O)NC(=O)C1 (stereo not drawn)	5.22 µM (active)	
COc1cccc2c1C(=O)c1c(O)c3c(c(O)c1C2=O)C[C@@](O)(C(=O)CO)C[C@@H]3O[C@H]1C[C@H](N)[C@H](OC2CCCCO2)[C@H](C)O1 (stereo partly drawn)	1.47 µM (active)	
C[C@@]12C(=O)OC(=O)[C@@]1(C)C1CCC2O1	1.47 µM (active)	
CS(=O)(=O)N1CCc2c(-c3cnc(N)nc3)nc(N3CCOCC3)nc21	0.585 µM (active)	
COC(=O)[C@@H]1[C@H]2C[C@@H]3c4[nH]c5ccccc5c4CCN3C[C@@H]2CC[C@@H]1O		15.3% (inactive)
C=CC(=O)Nc1cccc(Nc2nc(NC3CCC(N(C)C)CC3)nc3c2ncn3C(C)C)c1 (stereo not drawn)	3.69 µM (active)	
COc1ccc(C(C)=O)c(O)c1		-19.7% (inactive)
CNC(=O)c1cccc(-c2ccc3c(N4CCOC[C@H]4C)nc(N4CCOC[C@H]4C)nc3n2)c1	0.522 µM (active)	

assay: qHTS of pediatric cancer cell lines to identify multiple opportunities for drug repurposing: Confirmatory screen for control Hh wild type fibroblast cells (AID 1347121); conditions: viability qHTS; series mostly up to 45.9 µM; activity, negative = cytotoxic: at the top concentration; further: nearly all actives have a fitted effect of over 70% in size;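 on activity, negative = cytotoxic: plate controls were DMSO for no effect and bortezomib for full effect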
In short: as §2

SMILES	activity, negative = cytotoxic	Potency
CC(C(C)N1CC(=O)NC(=O)C1)N1CC(=O)NC(=O)C1 (stereo not drawn)	6.12% (inactive)	
C=CC(=O)Nc1cccc(Nc2nc(NC3CCC(N(C)C)CC3)nc3c2ncn3C(C)C)c1 (stereo not drawn)	-46.1% (inactive)	
COc1ccc(C(C)=O)c(O)c1	-1.1% (inactive)	
CC(C)C[C@H](NC(=O)CNC(=O)c1cc(Cl)ccc1Cl)B1OC(=O)CC(CC(=O)O)(C(=O)O)O1 (stereo partly drawn)		16.5 µM (active)
